Test in all cases: NCI-60 one-dose screen, 48 h (100 = growth as untreated, 0 = no growth, -100 = all killed)
The subject of one experiment is SR leukemia. The settings on record: 10 µM.
For another experiment, the system named is RPMI-8226 leukemia. Particulars: 10 µM.
In a further experiment the test system is OVCAR-5 ovarian. The settings on record: 10 µM.
The test system of a further experiment is OVCAR-4 ovarian. The settings on record: 10 µM.
For the next experiment, the system named is SK-OV-3 ovarian. Particulars: 10 µM.
A further experiment relates to OVCAR-3 ovarian. The settings on record: 10 µM.
A further experiment has as its system HS 578T breast. The settings on record: 10 µM.
The next experiment concerns NCI/ADR-RES ovarian. Particulars: 10 µM.
The next experiment concerns T-47D breast. Particulars: 10 µM.
A further experiment relates to BT-549 breast. Particulars: 10 µM.
A further experiment relates to MDA-MB-435 melanoma. Particulars: 10 µM.
The subject of a further experiment is SW-620 colon. The settings on record: 10 µM.
The subject of another experiment is MCF7 breast. The settings on record: 10 µM unless noted.
A further experiment has as its system HCT-116 colon. Particulars: 10 µM.
The next experiment deals with HCC-2998 colon. Particulars: 10 µM.
In the next experiment the test system is KM12 colon. The settings on record: 10 µM.
A further experiment deals with IGROV1 ovarian. The settings on record: 10 µM.
For another experiment, the system named is OVCAR-8 ovarian. The settings on record: 10 µM.

This is part of a sample that, as a whole, favours compounds with a hit. Of some 83,000 tested, about 20% had one in any assay.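 Activity criterion: percent growth below 10, measured after cells in 96-well plates were exposed to a single compound concentration for 48 hours.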 Values without a mark were called inactive. The source made the active and inactive calls.

As for `C=CCCCCCCCCCOC(C)=O`, the growth with SR leukemia is 91.4%; in the experiment on RPMI-8226 leukemia, 101%; in the experiment on OVCAR-5 ovarian it was 103%; in the experiment on OVCAR-4 ovarian, 103%; in the experiment with SK-OV-3 ovarian, 104%; in the experiment with OVCAR-3 ovarian, 103%. The growth with HS 578T breast is 99.7%; in the experiment on NCI/ADR-RES ovarian, 107%; in the experiment with T-47D breast it was 97.9%; in the experiment with BT-549 breast, 132%; in the experiment on MDA-MB-435 melanoma it was 110%; with SW-620 colon, 105%. Also, the growth in the experiment with MCF7 breast is 96.2%; in the experiment with HCT-116 colon, 110%; in the experiment on HCC-2998 colon it was 98.4%; in the experiment with KM12 colon it was 103%.
`COc1cc2cc(c1Cl)N(C)C(=O)C[C@H](OC(=O)[C@H](C)N(C)C(C)=O)[C@]1(C)O[C@H]1[C@H](C)[C@@H]1C[C@@](O)(NC(=O)O1)[C@H](OC)C=C/C=C(\C)C2`: the growth with SR leukemia was 10.2%; with RPMI-8226 leukemia it was -4.44% (active); in the experiment with OVCAR-5 ovarian, 32.4%; in the experiment with SK-OV-3 ovarian, 36.1%; in the experiment on OVCAR-3 ovarian, -42.8% (active); with HS 578T breast, 9.98% (active). Further, the growth with NCI/ADR-RES ovarian is 3.31% (active); in the experiment on T-47D breast it was 74.6%; with BT-549 breast, -21% (active); with MDA-MB-435 melanoma, -53.3% (active); in the experiment on SW-620 colon it was 26.5%; in the experiment with MCF7 breast it was 14.2%. Besides, the figures for the growth in the experiment with HCT-116 colon, with HCC-2998 colon and with KM12 colon were -18.6% (active), -32% (active) and -42.3% (active), respectively.
With `CCNc1nc2c(cnn2C)c(=O)[nH]1`, the growth in the experiment with SR leukemia is 92.3%; in the experiment on RPMI-8226 leukemia it was 99.8%; in the experiment with OVCAR-5 ovarian, 103%; in the experiment on OVCAR-4 ovarian it was 109%; with SK-OV-3 ovarian, 96.2%; with IGROV1 ovarian it was 84.5%. Moreover, the growth in the experiment on OVCAR-3 ovarian was 109%; in the experiment with HS 578T breast, 92.5%; with NCI/ADR-RES ovarian, 108%; in the experiment with T-47D breast it was 92.5%; in the experiment with BT-549 breast, 102%; in the experiment with MDA-MB-435 melanoma it was 106%. The growth in the experiment with SW-620 colon is 97.9%; in the experiment with MCF7 breast it was 100%; with HCT-116 colon it was 99.2%; with HCC-2998 colon, 105%; in the experiment with KM12 colon, 108%.
As to `CCCC(=O)Nc1ccc2c(c1)CN1C(=O)c3ccccc3C1=N2`, the growth was 103% in the experiment with SR leukemia; 106% with RPMI-8226 leukemia; 98.2% in the experiment on OVCAR-8 ovarian; 107% in the experiment with OVCAR-4 ovarian; 110% in the experiment on SK-OV-3 ovarian; 111% in the experiment with IGROV1 ovarian. Besides, the growth in the experiment on OVCAR-3 ovarian is 102%; in the experiment on HS 578T breast, 119%; with NCI/ADR-RES ovarian, 99.5%; with T-47D breast, 101%; with BT-549 breast it was 107%; with MDA-MB-435 melanoma, 106%. Moreover, the growth in the experiment on SW-620 colon was 105%; in the experiment on MCF7 breast it was 96%; in the experiment with HCT-116 colon it was 102%; in the experiment on HCC-2998 colon, 85.4%.
Take `OCc1ccc(-c2ccc(-c3ccc(CO)s3)o2)s1`: the growth was 60.8% in the experiment on SR leukemia; -22.5% (active) in the experiment on RPMI-8226 leukemia; 103% with OVCAR-5 ovarian; -22.4% (active) in the experiment with OVCAR-4 ovarian; 78.2% in the experiment with SK-OV-3 ovarian; -73% (active) in the experiment on IGROV1 ovarian. Besides, the growth with OVCAR-3 ovarian was -30.8% (active); in the experiment with HS 578T breast, 81.8%; with NCI/ADR-RES ovarian it was 65.1%; in the experiment on T-47D breast it was -15.5% (active); in the experiment with BT-549 breast it was 58.4%; in the experiment with SW-620 colon, 10.9%. For the same molecule, the growth with MCF7 breast was 9.78% (active); with HCT-116 colon, 5.2% (active); in the experiment with HCC-2998 colon, -14.5% (active); with KM12 colon, 81.5%.
As for `CC(=Nc1ccccc1)C1=C(O)C(Cc2cccc(F)c2)NC1=O` (stereo not given), the growth is 0.385% (active) in the experiment on SR leukemia; 1.8% (active) with OVCAR-8 ovarian; 25.6% with OVCAR-5 ovarian; 36.4% in the experiment with OVCAR-4 ovarian; 4.34% (active) with SK-OV-3 ovarian; 13.8% in the experiment with IGROV1 ovarian. The growth in the experiment with OVCAR-3 ovarian is -36.1% (active); with HS 578T breast it was 45.6%; in the experiment with NCI/ADR-RES ovarian, 7.11% (active); in the experiment with T-47D breast it was 72.6%; in the experiment on BT-549 breast it was -20.2% (active); with MDA-MB-435 melanoma, -46.2% (active). Also, the growth is 26.8% in the experiment on SW-620 colon; 20.9% in the experiment with MCF7 breast; 7.22% (active) in the experiment on HCT-116 colon; 26.9% with HCC-2998 colon; -3.04% (active) in the experiment with KM12 colon.
In the case of `Nc1nc(OCc2ccccc2)c2[nH]cnc2n1`, the growth in the experiment on SR leukemia was 84.9%; with RPMI-8226 leukemia it was 115%; in the experiment on OVCAR-5 ovarian, 77.8%; in the experiment with OVCAR-4 ovarian it was 65.9%; in the experiment on SK-OV-3 ovarian it was 109%; in the experiment on IGROV1 ovarian, 93.4%. For the same molecule, the growth was 109% with OVCAR-3 ovarian; 93.6% in the experiment with HS 578T breast; 108% with NCI/ADR-RES ovarian; 101% with T-47D breast; 99.3% in the experiment with MDA-MB-435 melanoma; 102% in the experiment on SW-620 colon. The growth with MCF7 breast is 95.9%; in the experiment on HCT-116 colon, 95.4%; in the experiment on HCC-2998 colon it was 104%; in the experiment with KM12 colon, 112%.
Regarding `Oc1ccc2c(c1)OCC1(O)Cc3cc(O)c(O)cc3C21` (stereo not given), the growth was 78.4% in the experiment with SR leukemia; 62.5% with RPMI-8226 leukemia; 96.3% in the experiment with OVCAR-5 ovarian; 38.2% in the experiment with OVCAR-4 ovarian; 193% in the experiment on SK-OV-3 ovarian; 75.3% with IGROV1 ovarian. Besides, the growth in the experiment with OVCAR-3 ovarian was 93.7%; in the experiment on HS 578T breast it was 102%; with NCI/ADR-RES ovarian it was 91.7%; in the experiment with T-47D breast it was 168%; in the experiment on BT-549 breast, 88.9%; in the experiment on SW-620 colon it was 95%. Also, the results for the growth in the experiment with MCF7 breast, with HCT-116 colon and with HCC-2998 colon were 103%, 84.1% and 64.8%, respectively.
As to `CC(C)OC(=O)c1cc(NC(=S)OC(C)C)ccc1Cl`, the growth is 70.2% in the experiment with SR leukemia; 83.3% with RPMI-8226 leukemia; 67.2% in the experiment with OVCAR-5 ovarian; 99.1% in the experiment with OVCAR-4 ovarian; 95.1% in the experiment on SK-OV-3 ovarian; 89.9% in the experiment on IGROV1 ovarian. For the same molecule, the growth in the experiment on OVCAR-3 ovarian was 93.9%; in the experiment with HS 578T breast it was -29% (active); in the experiment on NCI/ADR-RES ovarian, 25.8%; with T-47D breast, 58.3%; with BT-549 breast it was 180%; in the experiment on MDA-MB-435 melanoma it was 97%. For the same molecule, the growth with SW-620 colon was 91.4%; in the experiment with MCF7 breast it was 95.1%; with HCT-116 colon it was 72.2%; with HCC-2998 colon, 160%; with KM12 colon, 59.5%.
